# From PMC11062922 (Nature Chemical Biology, 2023)
# Like-named read-outs stand apart in the source and are kept apart here.
# Legend:
# Design in all cases: species or system human, MV4-11 + K-562 + COLO205 + SK-N-BE2 + OVCAR-8
# DDR1 = conditions: read-out: apparent Kd, compound concentrations: 100 nM and 1000 nM (sheet 'Samples'), n = 1
# DJA1 = test system: T1, DJA1; conditions: read-out: apparent Kd, compound concentrations: 100 nM and 1000 nM (sheet 'Samples'), n = 1
# T1 construct: gene DNAJA1
# EGFR = conditions: read-out: apparent Kd; compound concentrations: 100 nM and 1000 nM (sheet 'Samples'), CATDS: 7.48044992603729E-2; n = 1
# HCK = conditions: read-out: apparent Kd; compound concentrations: 100 nM and 1000 nM (sheet 'Samples'), CATDS: 0.11641359939997301; n = 1
# LYN = conditions: read-out: apparent Kd; compound concentrations: 100 nM and 1000 nM (sheet 'Samples'), CATDS: 9.0520394407802393E-2; n = 1
# MAPK11 = conditions: read-out: apparent Kd; compound concentrations: 100 nM and 1000 nM (sheet 'Samples'), CATDS: 7.53995695049028E-2; n = 1
# RIPK3 = conditions: read-out: apparent Kd, compound concentrations: 100 nM and 1000 nM (sheet 'Samples'), n = 1
# TAOK3 = conditions: read-out: apparent Kd; compound concentrations: 100 nM and 1000 nM (sheet 'Samples'), CATDS: 7.5717255281347595E-2; n = 1
# TNK1 = conditions: read-out: apparent Kd; compound concentrations: 100 nM and 1000 nM (sheet 'Samples'), CATDS: 0.107193891906807; n = 1
# YES1 = conditions: read-out: apparent Kd; compound concentrations: 100 nM and 1000 nM (sheet 'Samples'), CATDS: 0.13069382201385599; n = 1
# DCTPP1 = conditions: read-out: apparent Kd, n = 1
# NLK = conditions: read-out: apparent Kd; compound concentrations:100 nM and 1000 nM (sheet 'Samples'); n = 1
# PDXK = conditions: read-out: apparent Kd; compound concentrations:100 nM and 1000 nM (sheet 'Samples'); n = 1
# PIK3C3 = conditions: read-out: apparent Kd; compound concentrations:100 nM and 1000 nM (sheet 'Samples'); n = 1
# PIK3CB = conditions: read-out: apparent Kd; compound concentrations:100 nM and 1000 nM (sheet 'Samples'); n = 1
# PIK3CD = conditions: read-out: apparent Kd; compound concentrations:100 nM and 1000 nM (sheet 'Samples'); n = 1
# CSNK2A2 = conditions: read-out: apparent Kd; compound concentrations: 100 nM and 1000 nM (sheet 'Samples'), CATDS: 0.17401411869460601; n = 1
# FLT4 = conditions: read-out: apparent Kd, compound concentrations: 100 nM and 1000 nM (sheet 'Samples'), n = 1
# NQO2 = conditions: read-out: apparent Kd; compound concentrations: 100 nM and 1000 nM (sheet 'Samples'), CATDS: 0.17633941136765999; n = 1
# JAK2 = conditions: read-out: apparent Kd; compound concentrations:100 nM and 1000 nM (sheet 'Samples'); n = 1
# MAPK14 = conditions: read-out: apparent Kd; compound concentrations:100 nM and 1000 nM (sheet 'Samples'); n = 1
# MAPK8 = conditions: read-out: apparent Kd; compound concentrations:100 nM and 1000 nM (sheet 'Samples'); n = 1
# MAPK9 = conditions: read-out: apparent Kd, n = 1
# MAPKAPK2 = conditions: read-out: apparent Kd; compound concentrations:100 nM and 1000 nM (sheet 'Samples'); n = 1
# PIP4K2C = conditions: read-out: apparent Kd; compound concentrations:100 nM and 1000 nM (sheet 'Samples'); n = 1
# CSNK2A1;CSNK2A3 = conditions: read-out: apparent Kd; compound concentrations: 100 nM and 1000 nM (sheet 'Samples'), CATDS: 0.22184782024324001; n = 1
# GAK = conditions: read-out: apparent Kd; compound concentrations: 100 nM and 1000 nM (sheet 'Samples'), CATDS: 0.30476726939930399; n = 1
# TTK = conditions: read-out: apparent Kd; compound concentrations: 100 nM and 1000 nM (sheet 'Samples'), CATDS: 0.21902937280851401; n = 1
# DDR2 = conditions: read-out: apparent Kd, compound concentrations: 100 nM and 1000 nM (sheet 'Samples'), n = 1
# PDGFRB = conditions: read-out: apparent Kd; compound concentrations: 100 nM and 1000 nM (sheet 'Samples'), CATDS: 0.14329981050248; n = 1
# RET = conditions: read-out: apparent Kd, compound concentrations: 100 nM and 1000 nM (sheet 'Samples'), n = 1
# EPHB4 = conditions: read-out: apparent Kd; compound concentrations: 100 nM and 1000 nM (sheet 'Samples'), CATDS: 0.37827965470914299; n = 1
# FLT3 = conditions: read-out: apparent Kd; compound concentrations: 100 nM and 1000 nM (sheet 'Samples'), CATDS: 0.237161124657183; n = 1
# [1] = compound concentrations:100 nM and 1000 nM (sheet 'Samples')
structure (smiles),measurement,setting,value
O=C(Nc1cccc(-c2nn3ncccc3c2-c2ccnc(Nc3ccccc3)n2)c1)c1c(F)cccc1F [GSK198271A],potency estimated from few doses,DDR1; CATDS: 0.101729312677661,711 nM
same,potency estimated from few doses,DJA1; CATDS: 0.31646295058989898,111 nM
same,potency estimated from few doses,EGFR,1600 nM
same,potency estimated from few doses,HCK,537 nM
same,potency estimated from few doses,LYN,933 nM
same,potency estimated from few doses,MAPK11,1560 nM
same,potency estimated from few doses,RIPK3; CATDS: 9.4746109979172405E-2,836 nM
same,potency estimated from few doses,TAOK3,1540 nM
same,potency estimated from few doses,TNK1,635 nM
same,potency estimated from few doses,YES1,431 nM
O=c1cc(N2CCOCC2)nc2n(Cc3cccc(Cl)c3Cl)c(C3CC3)nn12 [GSK2358994A],potency estimated from few doses,DCTPP1; [1],1200 nM
same,potency estimated from few doses,NLK,2260 nM
same,potency estimated from few doses,PDXK,1950 nM
same,potency estimated from few doses,PIK3C3,9.02 nM
same,potency estimated from few doses,PIK3CB,3.64 nM
same,potency estimated from few doses,PIK3CD,14.2 nM
CCS(=O)(=O)c1ccc(OC)c(Nc2ncc(-c3ccc(F)cc3)o2)c1.Cl [GW591947A],potency estimated from few doses,CSNK2A2,1860 nM
same,potency estimated from few doses,DJA1; CATDS: 0.455945316982168,131 nM
same,potency estimated from few doses,FLT4; CATDS: 0.41854797783311298,152 nM
same,potency estimated from few doses,NQO2,1750 nM
Cl.Cn1c(=O)c(Oc2ccc(F)cc2F)cc2cnc(NC3CCS(=O)(=O)CC3)nc21 [RO3308271-001],potency estimated from few doses,DCTPP1; [1],1310 nM
same,potency estimated from few doses,JAK2,494 nM
same,potency estimated from few doses,MAPK14,16.5 nM
same,potency estimated from few doses,MAPK8,922 nM
same,potency estimated from few doses,MAPK9; [1],212 nM
same,potency estimated from few doses,MAPKAPK2,13.3 nM
same,potency estimated from few doses,NLK,1220 nM
same,potency estimated from few doses,PIP4K2C,1310 nM
CNc1nc(Nc2ccc(C(=O)N3CCOCC3)cc2OC)ncc1Cl [HG-10-102-01],potency estimated from few doses,CSNK2A1;CSNK2A3,2220 nM
same,potency estimated from few doses,GAK,1180 nM
same,potency estimated from few doses,"MAPK9; compound concentrations: 100 nM and 1000 nM (sheet 'Samples'), CATDS: 0.27430209396639399",1430 nM
same,potency estimated from few doses,TTK,2290 nM
Cc1c2ccc(N(C)c3ccnc(Nc4cccc(S(N)(=O)=O)c4)n3)cc2nn1C.Cl [GW771127A],potency estimated from few doses,DDR1; CATDS: 0.23686059185109401,397 nM
same,potency estimated from few doses,DDR2; CATDS: 0.144406437385246,1670 nM
same,potency estimated from few doses,FLT4; CATDS: 0.67629550242263303,51.7 nM
same,potency estimated from few doses,PDGFRB,1720 nM
same,potency estimated from few doses,RET; CATDS: 0.185315990587263,746 nM
NC(=O)c1cc(-c2ccc(F)cc2)cc(-c2ccncc2)c1N [GSK620503A],potency estimated from few doses,"DCTPP1; compound concentrations: 100 nM and 1000 nM (sheet 'Samples'), CATDS: 0.31656078381531599",1520 nM
same,potency estimated from few doses,EPHB4,1070 nM
same,potency estimated from few doses,RIPK3; CATDS: 0.31274412248273797,1560 nM
COC(=O)Nc1nc2ccc(Oc3ccc(NC(=O)Nc4cccc(Cl)c4)cc3)cc2[nH]1.Cl [GW589961A],potency estimated from few doses,DDR1; CATDS: 0.527903704232491,199 nM
same,potency estimated from few doses,DDR2; CATDS: 0.19207540013006,1550 nM
same,potency estimated from few doses,FLT3,874 nM
same,potency estimated from few doses,RET; CATDS: 0.213543633827599,1140 nM
